According to PubChem BioAssay (EPA / NIEHS):
Records with an inconclusive call do not appear. The source made the active and inactive calls. Rule for the calls, unless noted: active = hit-call score of the fitted dose curve at least 0.9, where 1 is the maximum; inconclusive = response in the unintended direction; inactive = score below 0.9.

Key:
[1] = biological target: rat Serotonin Transporter (SERT), Slc6a4 (gene 25553) (UniProt P31652); experiment: NVS_TR_rSERT: NovaScreen (NVS) Transporter Assay for rat Serotonin Transporter (SERT) (AID 2283375)
Chain of rat Serotonin Transporter (SERT), Slc6a4 (gene 25553) (P31652 whole entry, looked up): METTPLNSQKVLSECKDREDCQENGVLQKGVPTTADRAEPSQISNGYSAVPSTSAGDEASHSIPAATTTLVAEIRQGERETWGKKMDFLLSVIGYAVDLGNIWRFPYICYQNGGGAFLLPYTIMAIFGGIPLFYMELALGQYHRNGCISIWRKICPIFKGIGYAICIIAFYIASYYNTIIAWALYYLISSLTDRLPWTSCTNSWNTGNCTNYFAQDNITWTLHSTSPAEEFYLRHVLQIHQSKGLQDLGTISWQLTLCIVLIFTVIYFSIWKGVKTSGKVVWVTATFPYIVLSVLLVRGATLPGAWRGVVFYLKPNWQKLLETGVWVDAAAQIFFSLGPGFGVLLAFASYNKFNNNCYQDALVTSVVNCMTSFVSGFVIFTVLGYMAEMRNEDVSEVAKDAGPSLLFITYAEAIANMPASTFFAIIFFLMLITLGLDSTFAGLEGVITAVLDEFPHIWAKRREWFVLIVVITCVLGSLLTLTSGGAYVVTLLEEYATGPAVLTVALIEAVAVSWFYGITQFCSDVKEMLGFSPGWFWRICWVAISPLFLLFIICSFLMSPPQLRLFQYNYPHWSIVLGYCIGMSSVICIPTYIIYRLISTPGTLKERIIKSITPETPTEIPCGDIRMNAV
In short: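 Rat forebrain membranes; radioligand displacement at SERT read by filter-based scintillation counting, 1 h after dosing. Screened in duplicate at 25 uM, actives then run in concentration series; loss of signal versus DMSO baseline.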

[2] = biological target: Estrogen receptor beta (Homo sapiens) (UniProt Q92731); experiment: OT_ER_ERbERb_1440: Odyssey Thera (OT) 24-hour HEK293T Protein-Complementation Assay for Estrogen Receptor-beta/-beta Homodimer (AID 2283380);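 note: fluorescence gain from ER beta LBD homodimer complementation read by laser scanning cytometry; scored as signal increase over DMSO baseline for both agonists and antagonists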
Chain of Estrogen receptor beta (Homo sapiens) (Q92731 whole entry, looked up, the tested form may be a part): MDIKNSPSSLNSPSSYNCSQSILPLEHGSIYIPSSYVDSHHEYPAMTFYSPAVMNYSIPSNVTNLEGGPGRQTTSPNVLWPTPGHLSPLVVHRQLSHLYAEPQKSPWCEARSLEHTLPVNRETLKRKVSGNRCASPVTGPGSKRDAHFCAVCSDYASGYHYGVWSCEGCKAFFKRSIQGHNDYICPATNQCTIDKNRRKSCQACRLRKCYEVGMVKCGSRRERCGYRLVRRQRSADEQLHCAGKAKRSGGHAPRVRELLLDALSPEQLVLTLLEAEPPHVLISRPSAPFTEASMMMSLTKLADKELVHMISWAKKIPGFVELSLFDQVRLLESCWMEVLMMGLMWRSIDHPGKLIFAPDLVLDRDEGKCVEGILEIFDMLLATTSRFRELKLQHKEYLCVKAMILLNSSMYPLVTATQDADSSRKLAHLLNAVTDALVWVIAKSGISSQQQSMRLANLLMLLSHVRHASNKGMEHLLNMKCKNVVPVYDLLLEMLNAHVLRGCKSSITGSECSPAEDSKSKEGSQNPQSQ
In short: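 Fluorescence increase, nuclear for agonists or whole-cell for antagonists, relative to DMSO vehicle, quantified by laser scanning cytometer after fixation and Draq5 staining. Readout from 24 h treatment of HEK293T cells carrying complementation-paired ER beta LBD (aa 310-547).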

[3] = biological target: Estrogen receptor (Homo sapiens) (UniProt P03372); experiment: OT_ERa_GFPERaERE_0480: Odyssey Thera (OT) 8-hour HeLa Transcription Induction Assay for Estrogen Receptor (AID 2283381; active = hit-call score of the fitted dose curve at least 0.9, where 1 is the maximum; inactive = score below 0.9)
Chain of Estrogen receptor (Homo sapiens) (P03372 whole entry, looked up): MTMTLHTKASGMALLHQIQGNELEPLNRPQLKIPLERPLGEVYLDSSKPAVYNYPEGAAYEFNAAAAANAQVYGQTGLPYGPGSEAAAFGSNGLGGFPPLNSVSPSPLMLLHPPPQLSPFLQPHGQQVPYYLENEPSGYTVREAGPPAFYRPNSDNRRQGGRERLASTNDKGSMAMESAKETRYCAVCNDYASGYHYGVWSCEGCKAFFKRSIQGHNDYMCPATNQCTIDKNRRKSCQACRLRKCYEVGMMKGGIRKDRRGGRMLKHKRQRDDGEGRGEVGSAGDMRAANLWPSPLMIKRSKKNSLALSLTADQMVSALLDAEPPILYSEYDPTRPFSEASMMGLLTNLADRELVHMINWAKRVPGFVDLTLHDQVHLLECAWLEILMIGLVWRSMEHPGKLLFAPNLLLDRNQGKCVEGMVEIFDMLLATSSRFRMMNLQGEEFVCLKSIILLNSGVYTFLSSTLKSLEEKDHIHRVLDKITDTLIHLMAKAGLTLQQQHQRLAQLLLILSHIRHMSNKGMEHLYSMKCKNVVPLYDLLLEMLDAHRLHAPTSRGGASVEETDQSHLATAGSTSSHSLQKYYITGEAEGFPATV
In short: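 An 8 h HeLa transcription-induction format with a GFP reporter under ERE control, read by fluorescence microscopy; single endpoint fitted positively with DMSO as baseline.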

[4] = biological target: Estrogen receptor (Homo sapiens) (UniProt P03372); experiment: OT_ERa_GFPERaERE_0120: Odyssey Thera (OT) 2-hour HeLa Transcription Induction Assay for Estrogen Receptor (AID 2283382)
In short: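 Two-hour compound treatment of HeLa cells preceded microscopy imaging of an inducible fluorescent reporter. Image-based quantification gave one endpoint, analysed for signal increase relative to DMSO controls.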

[5] = biological target: Agonist Androgen Response Element (ARE), AR (gene 367) (UniProt P10275); experiment: OT_AR_ARELUC_AG_1440: Odyssey Thera (OT) 24-hour CHO-K1 Luciferase Assay for Agonist Androgen Response Element (ARE) (AID 2283379)
Chain of Agonist Androgen Response Element (ARE), AR (gene 367) (P10275 whole entry, looked up): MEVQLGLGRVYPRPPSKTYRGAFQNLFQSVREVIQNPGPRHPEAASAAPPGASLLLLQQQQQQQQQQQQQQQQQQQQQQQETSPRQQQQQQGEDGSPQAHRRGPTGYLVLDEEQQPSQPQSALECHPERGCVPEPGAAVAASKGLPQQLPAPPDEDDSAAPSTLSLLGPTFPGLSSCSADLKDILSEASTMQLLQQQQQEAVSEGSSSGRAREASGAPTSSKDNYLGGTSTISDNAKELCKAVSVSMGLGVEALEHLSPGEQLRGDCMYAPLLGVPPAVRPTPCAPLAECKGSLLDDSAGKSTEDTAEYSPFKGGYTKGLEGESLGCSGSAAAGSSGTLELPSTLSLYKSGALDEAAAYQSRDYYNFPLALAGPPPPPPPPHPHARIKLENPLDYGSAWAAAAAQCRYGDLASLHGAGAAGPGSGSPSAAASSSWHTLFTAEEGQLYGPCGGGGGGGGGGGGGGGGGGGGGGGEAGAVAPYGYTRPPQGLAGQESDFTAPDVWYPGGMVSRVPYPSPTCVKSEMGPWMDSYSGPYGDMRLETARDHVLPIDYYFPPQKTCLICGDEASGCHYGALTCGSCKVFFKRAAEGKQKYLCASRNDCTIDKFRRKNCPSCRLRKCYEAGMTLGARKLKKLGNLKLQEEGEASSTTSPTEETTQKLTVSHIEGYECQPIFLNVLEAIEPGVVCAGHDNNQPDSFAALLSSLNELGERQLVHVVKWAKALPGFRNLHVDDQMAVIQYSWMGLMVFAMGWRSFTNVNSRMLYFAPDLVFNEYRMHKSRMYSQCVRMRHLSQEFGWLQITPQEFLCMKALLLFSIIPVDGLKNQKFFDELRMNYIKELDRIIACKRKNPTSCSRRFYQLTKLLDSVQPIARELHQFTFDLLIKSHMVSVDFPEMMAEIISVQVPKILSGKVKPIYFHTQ
In short: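 Readout: luciferase bioluminescence from CHO-K1 ARE-luc cells, measured 24 h post-dosing; agonism = increased mean luminescence vs DMSO controls, fitted in positive direction.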

[6] = biological target: mouse Estrogen Receptor alpha (Era), Esr1 (gene 13982) (UniProt P19785); experiment: NVS_NR_mERa: NovaScreen (NVS) Nuclear Receptor Binding Assay for mouse Estrogen Receptor alpha (Era) (AID 2283378);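 note: hit means loss of bound radioligand signal relative to DMSO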
Chain of mouse Estrogen Receptor alpha (Era), Esr1 (gene 13982) (P19785 whole entry, looked up): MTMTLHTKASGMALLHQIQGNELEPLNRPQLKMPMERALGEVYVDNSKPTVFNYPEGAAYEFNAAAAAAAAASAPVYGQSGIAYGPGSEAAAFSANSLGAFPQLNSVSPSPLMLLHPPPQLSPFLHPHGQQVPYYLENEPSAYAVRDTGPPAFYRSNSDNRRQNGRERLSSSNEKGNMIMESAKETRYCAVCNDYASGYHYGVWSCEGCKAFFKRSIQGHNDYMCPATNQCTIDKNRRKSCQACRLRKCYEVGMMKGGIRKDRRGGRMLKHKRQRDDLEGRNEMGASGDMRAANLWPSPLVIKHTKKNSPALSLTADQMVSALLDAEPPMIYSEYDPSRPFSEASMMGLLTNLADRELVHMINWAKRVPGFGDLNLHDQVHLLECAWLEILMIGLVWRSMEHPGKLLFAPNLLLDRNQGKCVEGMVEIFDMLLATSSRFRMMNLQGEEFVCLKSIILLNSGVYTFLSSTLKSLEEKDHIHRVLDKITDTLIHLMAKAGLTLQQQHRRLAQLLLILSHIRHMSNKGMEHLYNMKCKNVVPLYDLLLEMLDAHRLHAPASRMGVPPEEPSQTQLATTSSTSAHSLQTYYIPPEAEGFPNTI
In short: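 Cell-free radioligand competitive displacement binding, read by filter-based scintillation counting 18 h after dosing. Primary screen run in duplicate at 25 uM, actives retested in concentration series; loss of signal versus DMSO.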

[7] = biological target: Bile acid receptor (Homo sapiens) (UniProt Q96RI1); experiment: OT_FXR_FXRSRC1_0480: Odyssey Thera (OT) 8-hour HEK293T Protein-Complementation Assay for Farnesoid X receptor/SRC-1 Co-activator (AID 2283383)
Chain of Bile acid receptor (Homo sapiens) (Q96RI1 whole entry, looked up): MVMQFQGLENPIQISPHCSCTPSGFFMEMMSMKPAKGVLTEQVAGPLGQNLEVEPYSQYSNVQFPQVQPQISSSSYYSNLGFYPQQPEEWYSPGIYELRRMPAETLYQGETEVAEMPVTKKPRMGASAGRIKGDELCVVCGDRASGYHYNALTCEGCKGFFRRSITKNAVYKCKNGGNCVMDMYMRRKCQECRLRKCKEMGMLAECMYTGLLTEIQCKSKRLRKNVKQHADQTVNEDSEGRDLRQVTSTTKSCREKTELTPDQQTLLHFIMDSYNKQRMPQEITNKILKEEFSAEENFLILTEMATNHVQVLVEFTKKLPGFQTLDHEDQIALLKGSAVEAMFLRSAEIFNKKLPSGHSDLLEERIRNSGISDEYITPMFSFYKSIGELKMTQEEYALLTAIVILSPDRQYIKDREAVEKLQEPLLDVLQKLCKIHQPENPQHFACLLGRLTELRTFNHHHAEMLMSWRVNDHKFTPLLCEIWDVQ
In short: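 Readings were taken 8 h after dosing HEK293T cells in a split-reporter complementation format pairing FXR with SRC-1. Increased fluorescence relative to DMSO-treated wells defined activity.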

[8] = biological target: human Serotonin Transporter (SERT), SLC6A4 (gene 6532) (UniProt P31645); experiment: NVS_TR_hSERT: NovaScreen (NVS) Transporter Assay for human Serotonin Transporter (SERT) (AID 2283372)
Chain of human Serotonin Transporter (SERT), SLC6A4 (gene 6532) (P31645 whole entry, looked up): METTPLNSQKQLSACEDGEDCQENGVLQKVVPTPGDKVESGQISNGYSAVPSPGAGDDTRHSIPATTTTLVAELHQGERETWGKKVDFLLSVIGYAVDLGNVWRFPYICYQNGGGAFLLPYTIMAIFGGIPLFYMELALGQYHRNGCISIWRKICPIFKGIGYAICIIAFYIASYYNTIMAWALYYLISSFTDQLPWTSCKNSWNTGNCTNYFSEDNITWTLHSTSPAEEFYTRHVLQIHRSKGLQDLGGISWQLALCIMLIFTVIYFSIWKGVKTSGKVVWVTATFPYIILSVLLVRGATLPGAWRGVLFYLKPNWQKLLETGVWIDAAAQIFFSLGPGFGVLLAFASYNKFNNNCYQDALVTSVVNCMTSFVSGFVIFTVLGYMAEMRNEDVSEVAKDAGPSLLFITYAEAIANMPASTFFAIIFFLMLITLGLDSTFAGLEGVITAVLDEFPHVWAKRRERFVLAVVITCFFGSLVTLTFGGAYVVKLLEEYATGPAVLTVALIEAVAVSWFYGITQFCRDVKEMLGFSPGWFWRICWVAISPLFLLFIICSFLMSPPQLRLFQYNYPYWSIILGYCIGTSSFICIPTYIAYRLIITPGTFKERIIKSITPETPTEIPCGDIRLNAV
Method: NVS_TR_hSERT is a biochemical, single-readout assay that uses extracted gene-proteins from Human platelet membranes in a tissue-based cell-free assay. Measurements were taken 1 hour after chemical dosing in a 96-well plate.NVS_TR_hSERT is one of one assay component(s) measured or calculated from the NVS_TR_hSERT assay. It is designed to make measurements of radioligand binding, a form of binding reporter, as detected with scintillation counting signals by Filter-based radiodetection technology.Data from the assay component NVS_TR_hSERT was analyzed into 1 assay endpoint. This assay endpoint, NVS_TR_hSERT, was analyzed in the positive analysis fitting direction relative to DMSO as the negative control and baseline of activity. […] Furthermore, this assay endpoint can be referred to as a primary readout, because the performed assay has only produced 1 assay endpoint. […]
Binding assays used specific radioligands (tritiated, iodinated) with non-radioactive competitive displacement ligands in agonist or antagonist protocols (as indicated) and various reference compounds and inhibitors to titrate specific binding to receptors and transporters. Most enzyme assays (CYPs, kinases, phosphatases, proteases, HDACs) used recombinant protein and specific substrates (fluorescence mostly, some colorimetric and radioactive) and inhibitors, followed by a biochemical separation of substrate and product. […]

[9] = biological target: human Norepinephrine Transporter (NET), SLC6A2 (gene 6530) (UniProt P23975); experiment: NVS_TR_hNET: NovaScreen (NVS) Transporter Assay for human Norepinephrine Transporter (NET) (AID 2283377);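 note: cell-free membrane protein extracted from CHO cells expressing human NET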;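 for AC50: displacement of radioligand from human NET seen as loss of scintillation signal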
Chain of human Norepinephrine Transporter (NET), SLC6A2 (gene 6530) (P23975 whole entry, looked up): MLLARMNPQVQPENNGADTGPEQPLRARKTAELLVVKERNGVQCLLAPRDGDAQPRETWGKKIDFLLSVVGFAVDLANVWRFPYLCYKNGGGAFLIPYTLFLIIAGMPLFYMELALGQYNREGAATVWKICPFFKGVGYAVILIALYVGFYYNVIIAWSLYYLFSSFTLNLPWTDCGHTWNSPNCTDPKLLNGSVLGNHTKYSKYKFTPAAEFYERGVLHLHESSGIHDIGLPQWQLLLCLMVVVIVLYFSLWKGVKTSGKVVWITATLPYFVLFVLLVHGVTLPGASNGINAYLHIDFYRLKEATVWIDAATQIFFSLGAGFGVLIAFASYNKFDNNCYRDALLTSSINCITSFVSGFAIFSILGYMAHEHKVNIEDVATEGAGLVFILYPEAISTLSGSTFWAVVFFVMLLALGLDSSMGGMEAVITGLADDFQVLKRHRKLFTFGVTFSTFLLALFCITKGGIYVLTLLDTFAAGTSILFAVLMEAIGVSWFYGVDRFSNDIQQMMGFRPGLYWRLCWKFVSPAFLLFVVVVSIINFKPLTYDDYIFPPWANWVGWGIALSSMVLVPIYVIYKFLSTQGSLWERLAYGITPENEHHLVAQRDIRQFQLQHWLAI
In short: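 Single-concentration duplicate screen at 25 uM, then concentration-response for actives; displacement of specific radioligand from human NET in CHO membrane extracts, filter-based scintillation detection at 1 h relative to DMSO.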

[10] = test system: rat Norepinephrine Transporter (NET), gene 83511; experiment: NVS_TR_rNET: NovaScreen (NVS) Transporter Assay for rat Norepinephrine Transporter (NET) (AID 2283373)
In short: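 Competitive radioligand displacement at the rat NET using forebrain membrane preparations, 1 h incubation, filter-based scintillation readout. Primary testing in duplicate at a single 25 uM concentration; confirmed actives retested across concentrations.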

Measured: AC50

Cc1ccc(S(=O)(=O)NC(=O)NN2CCCCCC2)cc1
inactive: [1] | [2] | [3] | [4]

CCCCOC(=O)c1ccccc1
inactive: [5] | [3] | [4]

c1ccc2c(c1)-c1cccc3c1c-2cc1ccccc13
inactive: [6] | [2] | [3]
active: [4] 77.5 µM

CC(C)C(=O)Nc1ccc([N+](=O)[O-])c(C(F)(F)F)c1
inactive: [6] | [2] | [4] | [7]

NC(=O)N1c2ccccc2C=Cc2ccccc21
inactive: [6] | [2] | [4]

CC(C)CCCCCCOC(=O)C1CCCCC1C(=O)OCCCCCCC(C)C (stereo not drawn)
inactive: [6] | [2] | [4] | [7]

CCCc1ccccc1
inactive: [2] | [3] | [4]

OCCOCCOCCO
not listed: [1] | [7] | [10]
inactive: all other assays above

CCCCCCCCCCCCCCCCOS(=O)(=O)O
inactive: [5] | [2] | [4] | [7]
active: [9] 19.6 µM | [6] 7.04 µM

COS(C)(=O)=O
inactive: [6] | [3]

Cc1cccc(O)c1C
inactive: [6] | [2] | [4] | [7]

OCc1ccccc1
inactive: [5] | [2] | [4]

O=c1[nH]cnc2c1ncn2[C@H]1CC[C@@H](CO)O1
inactive: [10] | [4]

O=S(=O)(O)c1ccc(N=Nc2c(O)ccc3cc(S(=O)(=O)O)ccc23)cc1
inactive: [1] | [4]

CCc1cccc(CC)c1N
inactive: [5] | [2] | [4]

CCCCCCCCCC
inactive: [1] | [2] | [4] | [7]

C=CCc1cc(S(=O)(=O)c2ccc(O)c(CC=C)c2)ccc1O
inactive: [2] | [3] | [4]
active: [9] 6.96 µM | [6] 14.6 µM
